Source: PubChem BioAssay (National Center for Advancing Translational Sciences (NCATS))
A selection: hits, their analogues and other compounds. The true share with any hit is near 1.3%.
Pin1 inhibitor: blocks the human prolyl isomerase Pin1 | Q13526 | Potency, µM (doses to about 115 µM), inactives show at the highest dose activity, negative = inhibition, actives largely listed as inhibitors | Pin1 FP peptide displacement, HiFluor488, 10 min | actives 0.009% (n = 390,000); active = well fitted inhibition curve with a large enough effect in the polarisation, with a control signal flat, not every such curve was filed as active; inconclusive = small, poorly fitted or top-dose-only effect, or effect the other way, or a change in a side signal; inactive = no such curve, though single readings can be large or run the other way; the % refers to the polarisation; also: potency is read from the fitted curve at half-maximal effect; % is scaled to controls: 0 for no effect and ±100 for the full control effect
Target sequence (Q13526 whole entry, looked up): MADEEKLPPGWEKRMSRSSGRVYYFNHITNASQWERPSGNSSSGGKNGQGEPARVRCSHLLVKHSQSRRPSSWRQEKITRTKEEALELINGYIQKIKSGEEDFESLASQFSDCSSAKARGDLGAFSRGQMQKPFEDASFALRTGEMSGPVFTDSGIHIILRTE
TrxR1 substrate: rat thioredoxin reductase 1 substrate activity. O89049. purified TrxR1 substrate turnover, NADPH consumption readout. Potency, µM (titrated, usually from 114 µM), inactives show at the highest dose activity change, negative = substrate turnover. actives 0.01% (n = 390,000). AID 588456; also: potency is read from the fitted curve at half-maximal effect; % is scaled to controls: 0 for no effect and ±100 for the full control effect; nearly all actives have a fitted effect of over 50% in size
Target sequence (O89049 whole entry, looked up): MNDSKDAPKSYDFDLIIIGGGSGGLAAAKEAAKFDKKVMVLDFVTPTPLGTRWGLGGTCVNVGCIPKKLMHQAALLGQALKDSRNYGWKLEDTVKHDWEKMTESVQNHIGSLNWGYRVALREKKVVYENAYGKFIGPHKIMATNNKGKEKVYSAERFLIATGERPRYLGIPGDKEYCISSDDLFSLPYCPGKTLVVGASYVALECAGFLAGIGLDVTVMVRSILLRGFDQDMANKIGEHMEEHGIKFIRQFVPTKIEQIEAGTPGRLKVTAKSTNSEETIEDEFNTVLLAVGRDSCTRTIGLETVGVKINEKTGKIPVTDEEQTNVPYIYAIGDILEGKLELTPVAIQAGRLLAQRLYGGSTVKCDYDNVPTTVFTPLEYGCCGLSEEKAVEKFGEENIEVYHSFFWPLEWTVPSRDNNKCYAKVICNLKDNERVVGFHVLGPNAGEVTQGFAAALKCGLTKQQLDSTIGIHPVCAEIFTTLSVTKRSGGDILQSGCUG
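Rat TrxR1, dispensed at 90 nM, was prereduced with 400 uM NADPH (final) for 5 min at ~22 deg C, then incubated with compound 15 min before 400 uM selenite. A first-read NADPH fluorescence drop versus no-compound background flagged substrates.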
GCN5L2 inh-1: inhibitors of human GCN5L2 histone acetyltransferase. GCN5L2 HAT assay, ThioGlo1 CoA-SH fluorescence. actives 0.21% (n = 390,000). Potency, µM (top dose mostly 58.9 µM), inactives show at the highest dose activity change, negative = inhibition, usual class: inhibitors. AID 504327. Q92830; also: potency is read from the fitted curve at half-maximal effect; % is scaled to controls: 0 for no effect and ±100 for the full control effect
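Titration-based screen in which CoA formation is detected via maleimide probe ThioGlo1 (50uM) turning fluorescent on thiol reaction; substrates H3(1-25) 75uM and acetyl-CoA 70uM, GCN5L2 20nM, 20 min incubation at room temperature.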
GALK inh: blocks human galactokinase activity | actives 0.007% (n = 270,000) | Potency, µM (series often up to 57.5 µM), without a hit: top-dose activity change, negative = inhibition, most hits filed as inhibitors | Purified GALK, Kinase-Glo residual ATP luminescence | AID 1868; also: potency is read from the fitted curve at half-maximal effect; % is scaled to controls: 0 for no effect and ±100 for the full control effect
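Kinase-Glo Plus luminescence measured ATP left after a 1 h room-temperature reaction. The reaction used 5 nM GALK, 100 uM galactose and 35 uM ATP at pH 8.0 (20 mM HEPES, 5 mM MgCl2, 60 mM NaCl, 1 mM DTT, 0.01% BSA).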
Giardia killer: Giardia lamblia killing. Giardia lamblia trophozoite viability. activity change, % at 7.66 µM, hits read low. actives 0.15% (n = 340,000). AID 540267; in the data active = activity change below about -80%; inconclusive = between about -30% and that limit;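 also: parasites exposed to compound for two days anaerobically before the ATP read; % is scaled to controls: 0 for no effect and ±100 for the full control effect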
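Trophozoite viability was measured as ATP-dependent luminescence, read 15-30 min after reagent addition. Before that, parasites at 100 cells/well were exposed to compounds for 48 h, anaerobically, at 37 deg C.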
TrxR1 inh-1: rat TrxR1 inhibition; O89049; recombinant rTrxR1, NADPH fluorescence consumption, selenite substrate; Potency, µM (series often up to 114 µM), for the others: at the highest dose activity change, negative = inhibition, usual class: inhibitors; actives 1% (n = 390,000); AID 588453; also: potency is read from the fitted curve at half-maximal effect; % is scaled to controls: 0 for no effect and ±100 for the full control effect; nearly all actives have a fitted effect of over 65% in size
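Rat TrxR1 (90 nM in the dispensed reagent) was pre-reduced with 400 uM NADPH for 5 min at room temperature, then incubated with compound for 15 min. After 400 uM selenite was added, NADPH fluorescence (Ex 340/Em 450 nm) was followed for 8 min.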
GCN5L2 inh-2: confirmation of human GCN5L2 histone acetyltransferase inhibitors; shares compounds with GCN5L2 inh-1; actives 70% (n = 140); Potency, µM, actives largely listed as inhibitors; AID 588347; GCN5L2 HAT, ThioGlo1 CoA fluorescence, 20 min
GR inh: glutathione reductase inhibition, TrxR1 selectivity check; shares compounds with TrxR1 inh-1; purified GR, DTNB reduction absorbance 405 nm kinetic; activity change, negative = inhibition, % at 57.1 µM; 55 tested, under 10 active
TrxR1 inh-2: rat TrxR1 inhibition, primary screen retest; recombinant TrxR1, NADPH fluorescence consumption, selenite substrate; shares compounds with TrxR1 inh-1; actives 50% (n = 55); Potency, µM, actives largely listed as inhibitors
TrxR1 insulin: TrxR1 inhibition in insulin mechanism assay | shares compounds with TrxR1 inh-1 | TrxR1 Trx-coupled insulin reduction, NADPH absorbance 340 nm | Potency, µM | actives 20% (n = 55);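 active = compounds with a measured potency under 100 micromolar; inconclusive = filed, but no rule given; inactive = potency at or above that, or unmeasurable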
TrxR1 inh-3: blocks rat TrxR1 reduction of DTNB; shares compounds with TrxR1 inh-1; purified TrxR1, DTNB reduction, A412; Potency, µM; actives 90% (n = 55); AID 652256;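 active = a half-inhibiting concentration could be measured and was below 100 µM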
Numbers without * were called inactive; i = inactive; ? = inconclusive; . = not tested or not shown; ! = repeats disagree; [ ] = remark or other dose. Unless noted, calls follow the shape of the dose curve; as a rule, active = well fitted curve in the direction sought with a large enough effect; inconclusive = small, poorly fitted or top-dose-only effect, or another doubt; inactive = no such curve, though single readings can be large; an effect the other way counts as inactive or inconclusive.

SMILES | Pin1 inhibitor | TrxR1 substrate | GCN5L2 inh-1 | GALK inh | Giardia killer | TrxR1 inh-1 | GR inh | TrxR1 inh-2 | TrxR1 insulin | TrxR1 inh-3 | others
COCCn1nnnc1C(c1ccc(O)c(OC)c1)N1CCc2ccccc2C1 (stereo not given) | -3% | 20%[57.1 µM] | ? | -2% | 27 | 5.6µM* | 0 | 4.7* | i | 0.27µM*
O=c1c(Cl)c(Cl)cnn1Cc1nnc(-c2ccc(Cl)cc2)o1 | ? | 9% | -17% | -3% | -1 | 7.1µM* | 1 | 8.4* | i | 3.4µM*
COc1ccc(C2Nc3ccccc3C(=O)N2Cc2cccc3ccccc23)cc1COc1ccc(NC(C)=O)cc1 (stereo not given) | 32% | . | . | . | . | . | . | . | . | .
COc1ccccc1OC[C@H](O)COC(N)=O | . | . | 13%[21.4 µM] | . | . | . | . | . | . | .
Cc1ccc(NC(=O)CCN2C(=O)c3ccccc3Sc3ncccc32)cc1 | 0% | -10% | -4% | 2% | 16 | 11µM* | 0 | 9.5* | i | i
Cc1ccc2[nH]c(=O)c(CN(CCCN3CCOCC3)Cc3nnnn3C3CCCC3)cc2c1 | -9% | 9% | 1% | 8% | -3 | 20µM* | ? | ? | 3µM* | 5.4µM*
Cc1ccc(CNC(=O)c2cn(C)c(=O)c3c2c2ccccc2n3C)o1 | 3% | 10% | -9% | -3% | 7 | 16µM* | -15 | ? | i | 1.5µM*
CCOc1ccc(OCc2ccc(C(=O)O)o2)cc1 | -5% | 10%[57.1 µM] | -1% | 0% | -4 | 8%[57.1 µM] | . | . | . | .
O=c1[nH]c(Nc2ccccc2Cl)cc2ccccc12 | -3% | 31% | . | . | -19 | 39% | . | . | . | .
COc1cc(/C=C2/C(=O)NN(c3cccc(F)c3)C2=O)ccc1OC(=O)c1ccco1 | . | -9% | -3% | -7% | 7 | 28µM* | 0 | ? | i | 6.8µM*
C/C=C\C=C\C(=O)Nc1cccc(C2=NOC3(C2)C[C@@H](C(N)=O)N(C(=O)C(c2ccccc2)c2ccccc2)C3)c1 (stereo not given in full) | 48% | -3% | 21% | 4% | -4 | 13µM* | . | . | i | i
CN1c2ccccc2N(C)C1(C)c1cccc2ccccc12 | ? | -8% | -6% | -2% | 2 | 50µM* | -15 | ? | i | 4.4µM*
CCOC(=O)C1CCCN(C(=O)c2cc(-c3ccco3)nc3ccccc23)C1 (stereo not given) | . | 408% | 28µM* | . | 8 | ? | . | . | . | . | GCN5L2 inh-2=18*
C(=C\c1ccnc2ccccc12)/c1cc2c3c(c1)CCCN3CCC2 | . | 11%[0.0914 µM] | . | . | . | -12% | . | . | . | .
COCCNc1ncnc2ccc(-c3c(C)noc3C)cc12 | . | . | -9% | . | . | . | . | . | . | .
CCc1c(C(C)S(=O)(=O)c2ccccc2)[nH]c(=O)n1CC (stereo not given) | -9% | -16%[57.1 µM] | -7% | 3% | 3 | 1.8µM* | -13 | 2.4* | 4µM* | 0.045µM*
O=C1NC(c2ccc(Br)cc2)Nc2sc3c(c21)CCC3 (stereo not given) | -4% | 5% | -16% | -2% | 9 | ? | . | . | . | .
O=C(/C=C/c1ccc(OC(F)F)cc1)OCC(=O)N1CCN(C(=O)c2ccco2)CC1 | 3% | 3% | -9% | 0% | -17 | 3% | . | . | . | .
COC(=O)c1ccccc1S(=O)(=O)N(Cc1ccco1)Cc1cc2cc(OC)ccc2[nH]c1=O | 8% | 24% | 0% | 1% | -4 | 10µM* | 0 | 6* | i | 7.4µM*
CCOC(=O)C1CCN(C(c2ccccn2)c2c(C)[nH]c3ccccc23)CC1 (stereo not given) | -6% | 1% | -3% | -2% | -8 | 2.5µM* | -25 | 1.5* | i | 0.19µM*
Cc1cccc(C(=O)Nc2nnc(S(=O)(=O)N(C)Cc3ccco3)s2)c1 | 25% | 0% | -7% | -5% | 3 | 45µM*! | -3 | ? | ? | 49µM*
Cc1ccc(S(=O)(=O)N2CCN(c3nc(C#N)nc4ccccc34)CC2)cc1 | 40% | . | . | . | . | . | . | . | . | .
O=C(Nc1ccc(N2CCN(C(=O)c3cccs3)CC2)cc1)c1ccc([N+](=O)[O-])o1 | . | . | -2% | -5% | . | . | . | . | . | .
